Assay in all cases: growth (OD600 after 10 h); higher = more growth (less inhibition)
For test [1], the system named is E. coli TESEC Alr+ wild-type control. Particulars: compound 0.1 mM; raw OD600 reference: median of DMSO wells 0.241, cell-free background 0.041. The procedure: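 TESEC Mtb Alr E. coli, or the Alr+ wild-type control, in 384-well plates with Prestwick library compounds at 0.1 mM and 1% DMSO, across arabinose induction levels of 1E3 to 1E7 nM. Growth is read as OD600 after 10 h at 37 °C in triplicate biological replicates.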

The subject of a further test is E. coli TESEC Mtb Asd. Particulars: compound 0.1 mM. The method, then: (§1)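 TESEC E. coli strains in which the native enzyme is deleted and replaced by arabinose-inducible Mtb Asd, DapB, CysH or TrpD, each grown in its selective medium. Strains were screened against the Prestwick library at 0.1 mM and 1% DMSO in 384-well format at low and high arabinose induction. Growth is read as OD600 after 10 h in triplicate.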

The next test deals with E. coli TESEC Mtb DapB. The following applies: compound 0.1 mM. The procedure:
as §1

Test [2] has as its system E. coli TESEC Alr+ wild-type control. Particulars: compound 0.1 mM; raw OD600 reference: median of DMSO wells 0.49, cell-free background 0.052. The procedure:
(§2)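 TESEC Mtb Alr E. coli (ΔaraC ΔtolC ΔentC Δalr ΔdadX, arabinose-inducible Mtb Alr) or the Alr+ wild-type control strain, grown in defined M9-fructose medium without D-alanine in 96-well plates with Prestwick library compounds at 0.1 mM and 1% DMSO. Low Alr induction is 0.1 µM arabinose and high induction is 10 mM arabinose.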

A further test concerns E. coli TESEC Mtb Alr. The following applies: compound 0.1 mM. The method, then: as §2
The mark [3] stands for this setting: arabinose induction (level): High, raw OD600 reference: median of DMSO wells 0.331, cell-free background 0.041.
[4] abbreviates: arabinose induction (level): Low, raw OD600 reference: median of DMSO wells 0.417, cell-free background 0.041.
[5] abbreviates: arabinose induction (level): High, raw OD600 reference: median of DMSO wells […], cell-free background 0.041.
Where [6] appears, read: arabinose induction (level): Low, raw OD600 reference: median of DMSO wells 0.227, cell-free background 0.041.
The mark [7] stands for this setting: arabinose 100 nM, raw OD600 reference: median of DMSO wells 0.413, cell-free background 0.052.
Setting [8] is: arabinose 10000000 nM, raw OD600 reference: median of DMSO wells […], cell-free background 0.052.

From the supplement of paper PMC9262897, “Low-cost anti-mycobacterial drug discovery using engineered E. coli” (Nature Communications, 2022) come the findings set out here.

Structures can show the parent of a compound that is named as a salt. ± gives the standard deviation of the averaged measurements.

In the case of `CC(=O)N(CC(O)CN(C(C)=O)c1c(I)c(C(=O)NCC(O)CO)c(I)c(C(=O)NCC(O)CO)c1I)c1c(I)c(C(=O)NCC(O)CO)c(I)c(C(=O)NCC(O)CO)c1I` (centres undefined) [Iodixanol], the growth in test [1] was 0.235 ± 0.0081; with E. coli TESEC Mtb Asd (setting [3]) it was 0.358 ± 0.082; in the test on E. coli TESEC Mtb Asd (setting [4]), 0.421 ± 0.015; in the test on E. coli TESEC Mtb DapB (setting [5]), 0.206 ± 0.0036; in the test on E. coli TESEC Mtb DapB (setting [6]), 0.215 ± 0.043; in test [2] it was 0.537 ± 0.093. For the same compound, the growth with E. coli TESEC Mtb Alr (setting [7]) was 0.406 ± 0.013; with E. coli TESEC Mtb Alr (setting [8]), 0.334 ± 0.0038.

For the compound `CC(=O)Nc1ccc(CC(=O)O)cc1` [Actarit], the growth in test [1] is 0.2349 ± 0.00093; with E. coli TESEC Mtb Asd (setting [3]) it was 0.291 ± 0.009; in the test on E. coli TESEC Mtb Asd (setting [4]) it was 0.311 ± 0.097; with E. coli TESEC Mtb DapB (setting [5]), 0.183 ± 0.017; in the test on E. coli TESEC Mtb DapB (setting [6]), 0.203 ± 0.025; in test [2] it was 0.574 ± 0.11. In addition, the growth in the test with E. coli TESEC Mtb Alr (setting [7]) is 0.412 ± 0.011; in the test with E. coli TESEC Mtb Alr (setting [8]), 0.342 ± 0.015.

On to `CCCCN1CCCCC1C(=O)Nc1c(C)cccc1C` (centres undefined) [Bupivacaine hydrochloride], for which the growth in test [1] worked out at 0.2359 ± 0.0017; in the test with E. coli TESEC Mtb Asd (setting [3]) it was 0.257 ± 0.046; in the test with E. coli TESEC Mtb Asd (setting [4]), 0.418 ± 0.025; in the test on E. coli TESEC Mtb DapB (setting [5]) it was 0.187 ± 0.013; in the test with E. coli TESEC Mtb DapB (setting [6]) it was 0.266 ± 0.047; in test [2], 0.489 ± 0.051. Also, the growth in the test with E. coli TESEC Mtb Alr (setting [7]) amounted to 0.409 ± 0.01; in the test with E. coli TESEC Mtb Alr (setting [8]), 0.339 ± 0.014.

Consider `CC12CC3CC(C)(C1)CC(N)(C3)C2` [Memantine Hydrochloride], for which the growth turned out to be 0.161 ± 0.005 in test [1]; 0.256 ± 0.039 in the test on E. coli TESEC Mtb Asd (setting [3]); 0.155 ± 0.011 in the test with E. coli TESEC Mtb Asd (setting [4]); 0.165 ± 0.011 in the test with E. coli TESEC Mtb DapB (setting [5]); 0.199 ± 0.0086 in the test with E. coli TESEC Mtb DapB (setting [6]); 0.503 ± 0.12 in test [2]. In addition, the growth with E. coli TESEC Mtb Alr (setting [7]) turned out to be 0.398 ± 0.018; with E. coli TESEC Mtb Alr (setting [8]), 0.392 ± 0.018.

For the compound `COc1ccccc1OCC(O)COC(N)=O` (centres undefined) [Methocarbamol], the growth in test [1] was 0.2535 ± 0.00091; with E. coli TESEC Mtb Asd (setting [3]) it was 0.292 ± 0.018; in the test on E. coli TESEC Mtb Asd (setting [4]) it was 0.397 ± 0.058; in the test with E. coli TESEC Mtb DapB (setting [5]) it was 0.178 ± 0.012; in the test on E. coli TESEC Mtb DapB (setting [6]) it was 0.183 ± 0.018; in test [2], 0.509 ± 0.11. Moreover, the growth came to 0.412 ± 0.0098 with E. coli TESEC Mtb Alr (setting [7]) and 0.347 ± 0.0072 in the test on E. coli TESEC Mtb Alr (setting [8]).

As to `Nc1c2c(nc3ccccc13)CCCC2O` (racemic) [Hydroxytacrine maleate (R,S)], the growth amounted to 0.227 ± 0.0038 in test [1]; 0.218 ± 0.012 in the test with E. coli TESEC Mtb Asd (setting [3]); 0.257 ± 0.034 with E. coli TESEC Mtb Asd (setting [4]); 0.203 ± 0.018 in the test with E. coli TESEC Mtb DapB (setting [5]); 0.205 ± 0.015 in the test with E. coli TESEC Mtb DapB (setting [6]); 0.612 ± 0.088 in test [2]. Further, the growth in the test with E. coli TESEC Mtb Alr (setting [7]) was 0.4 ± 0.0077; in the test with E. coli TESEC Mtb Alr (setting [8]), 0.352 ± 0.0099.

As for `CN(C)C(=N)NC(=N)N` [Metformin hydrochloride], the growth in test [1] came to 0.253 ± 0.0099; with E. coli TESEC Mtb Asd (setting [3]) it was 0.372 ± 0.032; with E. coli TESEC Mtb Asd (setting [4]), 0.404 ± 0.032; in the test with E. coli TESEC Mtb DapB (setting [5]), 0.218 ± 0.037; in the test on E. coli TESEC Mtb DapB (setting [6]) it was 0.235 ± 0.043; in test [2], 0.447 ± 0.052. For the same compound, the results for the growth with E. coli TESEC Mtb Alr (setting [7]) and in the test with E. coli TESEC Mtb Alr (setting [8]) were 0.404 ± 0.015 and 0.349 ± 0.032, respectively.

For the compound `CC(C)[N+](C)(CCOC(=O)C1c2ccccc2Oc2ccccc21)C(C)C` [Propantheline bromide], the growth came out at 0.169 ± 0.0072 in test [1]; 0.233 ± 0.051 in the test with E. coli TESEC Mtb Asd (setting [3]); 0.417 ± 0.047 in the test on E. coli TESEC Mtb Asd (setting [4]); 0.156 ± 0.011 in the test on E. coli TESEC Mtb DapB (setting [5]); 0.17 ± 0.0089 in the test on E. coli TESEC Mtb DapB (setting [6]); 0.644 ± 0.057 in test [2]. In addition, the growth came out at 0.406 ± 0.011 in the test on E. coli TESEC Mtb Alr (setting [7]) and 0.32773 ± 0.00025 in the test with E. coli TESEC Mtb Alr (setting [8]).
